Hits are enriched below; roughly 8.3% of the tested compounds scored in any of these assays.
Chronic BCR inh: chronic active BCR signaling inhibition | ABC-DLBCL IkBa-CBG/CBR reporter, luminescence ratio, 4 h | Potency, µM (doses to about 46.1 µM), without a hit: at the top dose activity change, negative = inhibition, actives largely listed as inhibitors | 0.05% of 340,000 active | AID 493014; active means well fitted inhibition curve with a large enough effect in the signal ratio, with a control signal flat, not every such curve was filed as active; inconclusive means small, poorly fitted or top-dose-only effect, or effect the other way, or a change in a side signal; the % refers to the signal ratio;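 further: potency means the concentration at half of the fitted maximal effect; plate controls were basal doxycycline-induced cells for no effect and cells given 10 µM MG132 for full effect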
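TMD8 ABC-DLBCL cells carrying doxycycline-inducible green luciferase fused to IkappaBalpha plus unfused red luciferase were exposed to compounds (up to 46 uM) for 4 hrs at 37C. Activity came from the overlap-corrected green/red luminescence ratio.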
RORg inh: blocks mouse ROR gamma transcriptional activity | Potency, µM (titrated, usually from 53.6 µM), for the others: at the top dose activity change, negative = inhibition, most hits filed as inhibitors | Drosophila S2 Gal4-RORgamma UAS-luciferase reporter, 20 h | P51450 | AID 2551 | 5.4% of 310,000 active; further: potency means the concentration at half of the fitted maximal effect; on the % scale 0 is the no-effect control and ±100 the full control effect; nearly all actives have a fitted effect of over 60% in size
Target sequence (P51450 whole entry, looked up, the tested form may be a part): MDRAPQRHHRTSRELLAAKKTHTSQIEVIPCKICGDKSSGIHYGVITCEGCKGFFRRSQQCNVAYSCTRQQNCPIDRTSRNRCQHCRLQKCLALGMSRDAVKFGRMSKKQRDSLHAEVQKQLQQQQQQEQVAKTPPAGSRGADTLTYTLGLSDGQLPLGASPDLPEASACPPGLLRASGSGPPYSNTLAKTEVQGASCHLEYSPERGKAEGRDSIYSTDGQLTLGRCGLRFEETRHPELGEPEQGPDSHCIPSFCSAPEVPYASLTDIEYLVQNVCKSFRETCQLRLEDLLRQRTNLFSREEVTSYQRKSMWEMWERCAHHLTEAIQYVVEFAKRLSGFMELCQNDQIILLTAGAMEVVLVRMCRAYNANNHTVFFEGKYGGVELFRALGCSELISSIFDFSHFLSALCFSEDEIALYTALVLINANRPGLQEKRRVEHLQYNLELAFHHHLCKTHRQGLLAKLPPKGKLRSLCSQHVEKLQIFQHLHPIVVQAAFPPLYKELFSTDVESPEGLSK
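Stable Schneider cell line, Gal4 DNA-binding domain fused to ROR gamma, UAS-luciferase. Cmpd 1 hr RT → CuSO4 700 uM final → 20 hr RT → luciferase reagent 10 min → luminescence.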
Giardia killer: Giardia lamblia killing | Giardia lamblia trophozoite viability | activity change, % at 7.66 µM, hits read low | 0.15% of 340,000 active | AID 540267; in the data active means activity change below about -80%; inconclusive means between about -30% and that limit;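 further: parasites exposed to compound for two days anaerobically before the ATP read; on the % scale 0 is the no-effect control and ±100 the full control effect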
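Giardia lamblia trophozoites (100 cells/well) were incubated with compounds for 48 h at 37 deg C under anaerobic conditions. Viability was read as ATP content by one-step luminescence after 15-30 min at room temperature.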
SW480 rerep: induces DNA re-replication in SW480 colon adenocarcinoma cells. SW480 DNA re-replication, Hoechst DNA content imaging, 48 h. AID 624297. Potency, µM (titrated, usually from 46.1 µM), for the others: at the top dose re-replication activation, hits mostly activators. 1.8% of 340,000 active; further: potency means the concentration at half of the fitted maximal effect; % of control where 0% means no effect; nearly all actives have a fitted effect of over 55% in size
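Compounds, transferred as 23 nL by pin tool, were incubated with cells for 48 hr; DNA content per nucleus was then quantified by Hoechst staining and fluorescence plate imaging.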
VP16 counter: counter-screen for ROR gamma inhibitors: Gal4-VP16 reporter; AID 2546; Potency, µM (series often up to 53.6 µM), inactives show top-dose activity, negative = inhibition, most hits filed as inhibitors; 3.5% of 310,000 active; Drosophila S2 Gal4-VP16 UAS-luciferase, luminescence, 20 h;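 further: Gal4-VP16 expression switched on by copper sulfate through the metallothionein promoter; potency means the concentration at half of the fitted maximal effect; on the % scale 0 is the no-effect control and ±100 the full control effect; nearly all actives have a fitted effect of over 50% in size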
MCF10A rereplic: inducers of DNA re-replication in MCF 10A breast cells; MCF 10A DNA re-replication, Hoechst nuclear intensity, 48 h; Potency, µM (highest dose often 46.1 µM), for inactives: top-dose activity, positive = re-replication, hits mostly activators; 2.9% of 350,000 active; AID 624296; further: potency means the concentration at half of the fitted maximal effect; % of control where 0% means no effect; nearly all actives have a fitted effect of over 50% in size
An asterisk follows results filed as active; [ ] = dose if it differs, or a comment. Unless noted, the call rests on the fitted dose curve; in most records, active means well fitted curve in the direction sought with a large enough effect; inconclusive means small, poorly fitted or top-dose-only effect, or another doubt; inactive means no such curve, though single readings can be large; an effect the other way counts as inactive or inconclusive.

How did COC(C[C@@H]1O[C@@H]1[C@H](O)COCc1ccccc1)OC do in these assays?
Chronic BCR inh: inconclusive; RORg inh: -1%; Giardia killer: 1; SW480 rerep: -3%; VP16 counter: -11%; MCF10A rereplic: inconclusive

Results for COc1ccc(C(=O)NC2CC2)cc1OC1CCN(C(C)CSC)CC1 (stereo not drawn) ?
Chronic BCR inh: 0%; RORg inh: -5%; Giardia killer: -9; SW480 rerep: 0%; VP16 counter: -1%; MCF10A rereplic: 0%

How did N=C1SC(c2ccccc2)C(=O)N1c1ncc(Cc2ccccc2)s1 (stereo not drawn) do in these assays?
Chronic BCR inh: 3%; RORg inh: 7.1µM*; Giardia killer: 41; SW480 rerep: 1%; VP16 counter: 7.9µM*; MCF10A rereplic: inconclusive

How did Cc1cc(C(=O)N/N=C/c2ccc[nH]2)no1 do in these assays?
Chronic BCR inh: inconclusive; RORg inh: 10µM*; Giardia killer: -3; SW480 rerep: -4%; VP16 counter: 11µM*; MCF10A rereplic: -5%

Results for CC(C)c1nnc(NC(=O)CC(C)c2ccccc2)s1 (stereo not drawn) ?
Chronic BCR inh: 6%; RORg inh: -2%; Giardia killer: -26; SW480 rerep: 5%; VP16 counter: -2%; MCF10A rereplic: -1%

How did Cc1cc(C)c2nc(/N=C(\N)NC(=O)Nc3ccccc3)nc(C)c2c1 do in these assays?
Chronic BCR inh: 4%; RORg inh: -3%; Giardia killer: -6; SW480 rerep: 9.2µM*; VP16 counter: -21%; MCF10A rereplic: 21µM*

How did CCCCC(=O)NNC(=S)NC(=O)c1ccc([N+](=O)[O-])cc1 do in these assays?
Chronic BCR inh: inconclusive; RORg inh: 2.5µM*; Giardia killer: inconclusive; SW480 rerep: 7%; VP16 counter: 11µM*; MCF10A rereplic: inconclusive

How did Cc1snnc1C(=O)NC(=S)Nc1ccccc1 do in these assays?
Chronic BCR inh: -17%; RORg inh: 4.5µM*; Giardia killer: -5; SW480 rerep: -1%; VP16 counter: 5.6µM*; MCF10A rereplic: 0%

What do the screens show for `Cc1cccc(NC(=S)NNC(=O)c2cccc([N+](=O)[O-])c2)c1`?
Chronic BCR inh: -5%; RORg inh: -32%; Giardia killer: -4; SW480 rerep: -6%; VP16 counter: -13%; MCF10A rereplic: inconclusive

How did O=c1cc(-c2ccc3c(c2)OCO3)oc2ccccc12 do in these assays?
Chronic BCR inh: inconclusive; RORg inh: inconclusive; Giardia killer: -23; SW480 rerep: 3%; VP16 counter: 15%; MCF10A rereplic: 28%

Results for Cc1ccc(CC2CC(=O)N(c3nc4ccccc4s3)C2=O)cc1 (stereo not drawn) ?
Chronic BCR inh: 0%; RORg inh: 5%; Giardia killer: 21; SW480 rerep: -36%; VP16 counter: 1%; MCF10A rereplic: -6%

How did Cc1cc2nc(N3C(=O)CNC3=S)sc2cc1C do in these assays?
Chronic BCR inh: inconclusive; RORg inh: 1µM*; Giardia killer: inconclusive; SW480 rerep: inconclusive; VP16 counter: 3.2µM*; MCF10A rereplic: 15µM*

What do the screens show for `CCOc1ccc(OCC)c(NC(=O)CCCN2C(=S)NC(C)(C)CC2C)c1` (stereo not drawn)?
Chronic BCR inh: -19%; RORg inh: 6.3µM*; Giardia killer: 17; SW480 rerep: 0%; VP16 counter: 6.3µM*; MCF10A rereplic: 12%

How did S=C(NC1CCCCC1)NN(c1ccccc1)c1ccccc1 do in these assays?
Chronic BCR inh: 7%; RORg inh: 2.5µM*; Giardia killer: 8; SW480 rerep: -1%; VP16 counter: 5.6µM*; MCF10A rereplic: inconclusive

How did COc1cccc(Nc2nnc(Cc3cccnc3)c3ccccc23)c1 do in these assays?
Chronic BCR inh: inconclusive; RORg inh: 15%; Giardia killer: 7; SW480 rerep: -22%; VP16 counter: -2%; MCF10A rereplic: 4%

How did COc1ccccc1CNC(=O)C1CCN(S(=O)(=O)c2ccc3c(c2)CC(C)N3C(C)=O)CC1 (stereo not drawn) do in these assays?
Chronic BCR inh: inconclusive; RORg inh: 0%; Giardia killer: 0; SW480 rerep: -3%; VP16 counter: -4%; MCF10A rereplic: -1%

Results for CC(C)C1Cc2c(sc3[nH]c(=S)n(Cc4ccccc4)c(=O)c23)CO1 (stereo not drawn) ?
Chronic BCR inh: 14%; RORg inh: 0.45µM*; Giardia killer: 4; SW480 rerep: inconclusive; VP16 counter: 0.56µM*; MCF10A rereplic: inconclusive

What do the screens show for `Cc1cc(C(=O)N/N=C/c2cc(Br)ccc2OC(=O)c2ccccc2)n[nH]1`?
Chronic BCR inh: 10%; RORg inh: inconclusive; Giardia killer: 19; SW480 rerep: inconclusive; VP16 counter: 3%[0.365 µM]; MCF10A rereplic: 22%

What do the screens show for `CCc1cc2c(SCC(=O)NCC3CCCO3)ncnc2s1` (stereo not drawn)?
Chronic BCR inh: -3%; Giardia killer: 18; SW480 rerep: 0%; MCF10A rereplic: -4%

How did c1ccc(-c2nc(N3CCCCCC3)nc(-n3ccnc3)n2)cc1 do in these assays?
Chronic BCR inh: 6%; RORg inh: inconclusive; Giardia killer: 1; SW480 rerep: -1%[9.22 µM]; VP16 counter: 0%; MCF10A rereplic: 29%

How did CCN(CC(=O)Nc1ccc(NC(C)=O)cc1)C(=O)c1ccc(C(=O)c2ccccc2)cc1 do in these assays?
Chronic BCR inh: 0%; Giardia killer: -25; SW480 rerep: -11%; MCF10A rereplic: -9%

What do the screens show for `N#C/C(=C(/O)COC(=O)c1ccc(O)cc1)c1nc2ccccc2[nH]1`?
Chronic BCR inh: inconclusive; RORg inh: 12%; Giardia killer: -21; SW480 rerep: 7%; VP16 counter: 2%; MCF10A rereplic: 6%

How did Cc1cccc(NC(=O)C2COc3ccccc3O2)c1 (stereo not drawn) do in these assays?
Chronic BCR inh: inconclusive; RORg inh: 8%; Giardia killer: 5; SW480 rerep: inconclusive; VP16 counter: -12%; MCF10A rereplic: 1%

How did O=C(CCN1C(=O)c2ccccc2S1(=O)=O)Nc1ccc(F)c([N+](=O)[O-])c1 do in these assays?
Chronic BCR inh: 1%; Giardia killer: -3; SW480 rerep: -5%; MCF10A rereplic: 10%

Results for COc1cccc(C(C(=O)NC2CCCCC2)N(C(=O)CNC(=O)c2ccco2)c2cccnc2)c1 (stereo not drawn) ?
Chronic BCR inh: -14%; RORg inh: 5%; Giardia killer: 5; SW480 rerep: 0%; VP16 counter: -12%; MCF10A rereplic: -2%

Results for N=c1c(S(=O)(=O)c2ccccc2)cc2c(=O)n3ccccc3nc2n1C1CCCC1 ?
Chronic BCR inh: inconclusive; RORg inh: inconclusive; Giardia killer: -12; SW480 rerep: 2%; VP16 counter: -11%; MCF10A rereplic: 18%

What do the screens show for `COc1ccc(CCNC(=O)c2cc(S(=O)(=O)N3CCCCC3)ccc2Cl)cc1`?
Chronic BCR inh: 5%; Giardia killer: 4; SW480 rerep: 18µM*; MCF10A rereplic: inconclusive

What do the screens show for `CCOC(=O)/C=C/C(=O)Nc1cc(S(=O)(=O)Nc2ccc(OC)cc2)ccc1N1CCOCC1`?
Chronic BCR inh: inconclusive; Giardia killer: 3; SW480 rerep: 16µM*; MCF10A rereplic: inconclusive

Screening results as filed in PubChem BioAssay.
